Some test systems named below: NCI-H23 lung; NCI-H226 lung; NCI-H322M lung; HOP-62 NSCLC; NCI-H460 lung; HOP-92 NSCLC; NCI-H522 lung; A549/ATCC NSCLC; 786-0 renal; COLO 205 colon.
Common to all, as to test: NCI-60 one-dose screen, 48 h (100 = growth as untreated, 0 = no growth, -100 = all killed)
Holding throughout (details): 10 µM unless noted

The source of these data is PubChem BioAssay (NCI).

Where “and” joins values, the source holds several entries; their conditions need not be identical. Equal entries are not always repeated. About 83,000 compounds went through this panel and 20% of them were active in at least one assay; those are over-represented in the sample as a whole.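 Treatment: one concentration, 48 hours, 96-well format. Scoring: percent growth, with anything below 10 considered active.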 Calls of active or inactive are those of the source.

For the compound `COc1ccc(C2=Nc3c(N)nc(N)nc3NC(c3ccc(Oc4nc(Nc5ccc(F)cc5)nc(N(C)C)n4)c(OC)c3)C2)cc1` (stereo not given), the growth in the assay on NCI-H23 lung is 88.4% (inactive); in the assay with NCI-H226 lung it was 77.4% (inactive); with NCI-H322M lung it was 104% (inactive); in the assay with HOP-62 NSCLC it was 82.5% (inactive); with NCI-H460 lung, 71% (inactive); with HOP-92 NSCLC, 16.6% (inactive). In addition, the growth with NCI-H522 lung was 88% (inactive); in the assay with A549/ATCC NSCLC, 75.5% (inactive); in the assay with 786-0 renal, 52.6% (inactive); in the assay on COLO 205 colon, 91.6% (inactive).

For the compound `Cc1ccc(C(=O)Nc2cc(-n3ccnc3)cc(C(F)(F)F)c2)cc1-n1cc(-c2cnc3cccnn23)nn1`, the growth with NCI-H23 lung is 82% (inactive); in the assay with NCI-H226 lung it was 89.9% (inactive); in the assay with NCI-H322M lung, 113% (inactive); in the assay on HOP-62 NSCLC, 107% (inactive); in the assay on NCI-H460 lung, 97% (inactive); in the assay with HOP-92 NSCLC, 78.8% (inactive). Further, the growth in the assay with NCI-H522 lung is 102% (inactive); with A549/ATCC NSCLC, 101% (inactive); with 786-0 renal, 103% (inactive); in the assay on COLO 205 colon, 42.2% (inactive).

For `COc1ccccc1/C=C/c1cccc(NC(=S)NCCCCN(C)C)c1`, the growth was -97.5% (active) in the assay with NCI-H23 lung; -71.5% (active) in the assay on NCI-H226 lung; -87.4% (active) in the assay on NCI-H322M lung; -51.1% (active) with HOP-62 NSCLC; -74.2% (active) in the assay on NCI-H460 lung; -60.9% (active) in the assay on HOP-92 NSCLC. For the same compound, the growth in the assay on NCI-H522 lung was -66% (active); in the assay with A549/ATCC NSCLC, -51.7% (active); in the assay on 786-0 renal it was -55.3% (active); with COLO 205 colon, -68.2% (active).

For `COc1cccc2nc(Nc3cccc(NC(=O)c4ccc(CN5CCN(C)CC5)c(C(F)(F)F)c4)c3)ccc12`, the growth in the assay with NCI-H23 lung was -97.8% (active); with NCI-H226 lung it was -93.4% (active); in the assay on NCI-H322M lung, -100% (active); in the assay on HOP-62 NSCLC, -78.5% (active); in the assay with NCI-H460 lung, -77.1% (active); with HOP-92 NSCLC it was -66.7% (active). The growth was -87% (active) with NCI-H522 lung, -70.5% (active) with A549/ATCC NSCLC, -81.7% (active) with 786-0 renal and -73.7% (active) with COLO 205 colon.

As to `Cc1ccc(N=Nc2c(N)nn3c(-c4cc5cc(Br)ccc5oc4=O)ccnc23)cc1`, the growth with NCI-H23 lung is 21.7% (inactive); in the assay on NCI-H226 lung it was -26.3% (active); in the assay with NCI-H322M lung, 83.6% (inactive); in the assay on HOP-62 NSCLC, 47.7% (inactive); in the assay on NCI-H460 lung, 34.9% (inactive); in the assay with HOP-92 NSCLC, 73.6% (inactive). In addition, the growth with NCI-H522 lung is 11.7% (inactive); in the assay with A549/ATCC NSCLC it was 113% (inactive); with 786-0 renal, 56.8% (inactive); in the assay on COLO 205 colon it was 100% (inactive).

As to `COc1ccc(/C=C/C(=O)c2ccc(S(=O)(=O)NCCNc3nc(N(C)C)nc(N4CCOCC4)n3)cc2)cc1`, the growth in the assay with NCI-H23 lung is 97.7% (inactive); with NCI-H226 lung it was 89.6% (inactive); in the assay with NCI-H322M lung, 91.7% (inactive); in the assay with HOP-62 NSCLC, 102% (inactive); with NCI-H460 lung, 104% (inactive); in the assay on HOP-92 NSCLC, 93.1% (inactive). In addition, the growth in the assay with NCI-H522 lung is 64.7% (inactive); in the assay with A549/ATCC NSCLC, 91.5% (inactive); in the assay on 786-0 renal it was 80.1% (inactive); with COLO 205 colon, 110% (inactive).

On to `Cc1nn(-c2ccccc2)c2nc(C)n(CC(=O)N/N=C/c3cccc([N+](=O)[O-])c3)c(=O)c12`, for which the growth was 102% (inactive) with NCI-H23 lung; 100% (inactive) in the assay with NCI-H226 lung; 98.1% (inactive) with NCI-H322M lung; 96.1% (inactive) with HOP-62 NSCLC; 106% (inactive) with NCI-H460 lung; 91.9% (inactive) in the assay on HOP-92 NSCLC. The growth is 92.7% (inactive) with NCI-H522 lung, 91.9% (inactive) in the assay on A549/ATCC NSCLC, 84% (inactive) in the assay with 786-0 renal and 120% (inactive) in the assay with COLO 205 colon.

Take `COc1ccc(NC2=C(I)C(=O)C(C)=C(C)C2=O)cc1`: the growth is 32.2% (inactive) with NCI-H23 lung; 78.1% (inactive) with NCI-H226 lung; 95% (inactive) with NCI-H322M lung; 85.4% (inactive) in the assay on HOP-62 NSCLC; 97.9% (inactive) in the assay with NCI-H460 lung; 31.4% (inactive) in the assay on HOP-92 NSCLC. In addition, the growth with NCI-H522 lung is 18.5% (inactive); with A549/ATCC NSCLC, 83.8% (inactive); in the assay with 786-0 renal it was 42.2% (inactive); with COLO 205 colon, 123% (inactive).

With `CC1=C(C(=O)OCc2ccccc2)C(c2cccc3ccccc23)n2c(nc3ccccc32)N1` (stereo not given), the growth in the assay on NCI-H23 lung was 46.4% (inactive); with NCI-H226 lung it was 19.4% (inactive); with NCI-H322M lung, 36.6% (inactive); in the assay on HOP-62 NSCLC, 38.3% (inactive); with NCI-H460 lung it was 9.99% (active); in the assay on HOP-92 NSCLC it was 64.6% (inactive). In addition, the growth in the assay with NCI-H522 lung was -42.2% (active); with A549/ATCC NSCLC, 33.9% (inactive); with 786-0 renal, 30.3% (inactive); with COLO 205 colon, 13.9% (inactive).

Take `O=C(CCl)Nc1ccc(C(=O)/C=C/c2cc3ccccc3nc2Cl)cc1`: the growth in the assay on NCI-H23 lung is -83.6% (active) and 34.9% (inactive); with NCI-H226 lung, 12.4% (inactive) and 14.5% (inactive); in the assay with NCI-H322M lung it was 22.4% (inactive) and 45.1% (inactive); with HOP-62 NSCLC, -8.06% (active) and 37.4% (inactive); with NCI-H460 lung it was -53.6% (active) and 19.5% (inactive); with HOP-92 NSCLC, 46.9% (inactive) and 65.3% (inactive). The growth in the assay on NCI-H522 lung was -62.9% (active) and 76.9% (inactive); with A549/ATCC NSCLC, 72.4% (inactive) and 60.8% (inactive); in the assay on 786-0 renal, -41.7% (active) and 23.9% (inactive); in the assay with COLO 205 colon, -64.4% (active) and 72.4% (inactive).

In the case of `CS(=O)(=O)Nc1cc(-c2ccc3ncnc(N4CCc5cc(F)c(Cl)cc54)c3c2)cnc1Cl`, the growth was 4.88% (active) in the assay with NCI-H23 lung; 8.15% (active) in the assay on NCI-H226 lung; 8.81% (active) with NCI-H322M lung; 27.8% (inactive) in the assay with HOP-62 NSCLC; 12.1% (inactive) with NCI-H460 lung; -20.7% (active) with HOP-92 NSCLC. The growth in the assay with NCI-H522 lung is 17.7% (inactive); in the assay with A549/ATCC NSCLC, -3.2% (active); in the assay on 786-0 renal, 4.55% (active); in the assay on COLO 205 colon it was -1.45% (active).

Consider `COc1ccc(N=Nc2c(N)nn3c(-c4ccc([N+](=O)[O-])cc4)ccnc23)cc1`, for which the growth is 105% (inactive) in the assay on NCI-H23 lung; 95.2% (inactive) with NCI-H226 lung; 107% (inactive) in the assay with NCI-H322M lung; 95.3% (inactive) with HOP-62 NSCLC; 105% (inactive) in the assay on NCI-H460 lung; 94.5% (inactive) in the assay on HOP-92 NSCLC. Moreover, the growth was 91.6% (inactive) in the assay on NCI-H522 lung, 104% (inactive) with A549/ATCC NSCLC, 93% (inactive) in the assay with 786-0 renal and 119% (inactive) in the assay on COLO 205 colon.
